The text below walks through data of PubChem BioAssay AID1159577 (Broad Institute, 2015).

The campaign covered roughly 1,300 compounds. About 240 (18%) were called active. Inconclusive results (about 8%) are left out. No rule for the calls is given here. These entries were drawn from the full list. Measured potencies and affinities stand elsewhere.

The nature of the experiment: HepG2 cell cytotoxicity, dose response, cytotoxicity control, cherry-picked samples (AID 1159577).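 Also: 0% = neutral control wells and -100% = positive control wells.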 The conditions noted are these: HepG2 cytotoxicity counterscreen, plate reader; series mostly up to 19.5 µM; activity change, negative = cytotoxicity: at the top concentration. (Counterscreens check selectivity or assay interference.)
As to `COCC(=O)Nc1ccc2c(c1)OC[C@@H](C)N(C(=O)NC(C)C)C[C@@H](C)[C@@H](OC)CN(C)C2=O`, the “activity change, negative = cytotoxicity” value was 19.4% (inactive). In the case of `N#C[C@@H]1[C@@H](c2ccccc2-c2ccccc2F)[C@@H](CO)N1C(=O)C1CCOCC1` it was 21.1% (inactive).

As to `COc1ccc(-c2ccc3c(c2)[C@@H]2[C@@H](CCN2Cc2ccncc2)[C@@H](CO)N3)cc1`, the “activity change, negative = cytotoxicity” value is 0.859% [at 21 µM] (inactive). Regarding `CO[C@@H]1CN(C)C(=O)c2ccc(NC(=O)Nc3ccc(F)cc3)cc2OC[C@@H](C)N(C(=O)c2ccc(F)cc2)C[C@H]1C`, the “activity change, negative = cytotoxicity” value was -20.5% (inactive). In the case of `CC(C)CC#Cc1ccc([C@H]2[C@@H](CO)N3C(=O)CN(C(=O)Cc4ccccc4)C[C@H]23)cc1` it was 4.84% (inactive). The figure for `C[C@H](CO)N1C[C@H](C)[C@@H](CN(C)C(=O)Nc2ccc(-c3ccccc3)cc2)OCc2ccccc2-c2c(n(C)c3ccccc23)C1=O` is 8.31% (inactive); for `COc1ccc2c3c([nH]c2c1)[C@H](CO)N(Cc1ccccc1Cl)CC31CCN(C(C)=O)CC1` it is -18% (inactive); for `C[C@@H]1CN([C@H](C)CO)C(=O)c2cc(C#Cc3ccccc3F)cnc2O[C@H]1CN(C)C(=O)c1ccc2c(c1)OCO2` it is 25.6% (inactive).

With `COc1ccc(-c2ccccc2[C@H]2[C@@H](C#N)N(C(=O)C3CCCC3)[C@H]2CO)cc1`, the “activity change, negative = cytotoxicity” value was -5.04% (inactive). In the case of `CN1c2ccc(C3=CCCCC3)cc2[C@H]2[C@H](CCN2C(=O)C2CC2)[C@@H]1CO` it was -2.49% (inactive); in that of `COC(=O)c1ccc(CN2CC(=O)N3[C@H](CO)[C@@H](c4ccc(-c5ccccc5F)cc4)[C@H]3C2)cc1`, 5.03% (inactive).

`CC(C)NC(=O)N1CCCCN2[C@H](CO)[C@@H](c3ccc(C#C[C@H](C)O)cc3)[C@@H]2C1`: the “activity change, negative = cytotoxicity” value is -6.05% (inactive). The figure for `CCC(=O)N1CCC2(CC1)CN(C(=O)Nc1ccc(F)cc1)[C@@H](CO)c1c2c2ccc(OC)cc2n1C` is 7.49% (inactive). For the compound `C[C@H]1CN([C@@H](C)CO)C(=O)c2cc(NC(=O)Cc3cn(C)c4ccccc34)ccc2O[C@H]1CN(C)S(=O)(=O)c1cccs1`, the “activity change, negative = cytotoxicity” value was 23.9% (inactive). Take `C[C@@H]1CN([C@H](C)CO)S(=O)(=O)c2ccc(-c3ccncc3)cc2O[C@@H]1CN(C)Cc1ccc(Oc2ccccc2)cc1`: the “activity change, negative = cytotoxicity” value is -27.5% (inactive).

On to `C[C@@H]1CN([C@H](C)CO)C(=O)c2cccc(NC(=O)Nc3cccc4ccccc34)c2O[C@@H]1CN(C)C(=O)Nc1ccc(F)cc1`, for which the “activity change, negative = cytotoxicity” value is -28.1% (inactive). The figure for `C/C=C/c1ccc2c(c1)[C@H]1[C@H](CCN1C(=O)c1cccc(F)c1)[C@H](CO)N2` is -6.44% (inactive). Turning to `C[C@@H](NC(=O)C[C@H]1C[C@@H]2c3cc(NS(=O)(=O)c4ccc(F)cc4)ccc3O[C@@H]2[C@H](CO)O1)c1ccccc1`, the “activity change, negative = cytotoxicity” value is -1.47% (inactive). As for `O=C(O)C[C@@H]1C[C@@H]2c3cc(NS(=O)(=O)c4ccccc4)ccc3O[C@@H]2[C@H](CO)O1`, the “activity change, negative = cytotoxicity” value was -22.3% (inactive). The figure for `CCS(=O)(=O)N1CCC2(CC1)CN(Cc1ccc3c(c1)OCO3)[C@@H](CO)c1[nH]c3cc(OC)ccc3c12` is -14.1% (inactive); for `CCCNC(=O)N1[C@H](C#N)[C@H](c2ccc(C#Cc3cccc(F)c3)cc2)[C@H]1CO` it is -1.23% (inactive). With `O=C(C1CCCC1)N1CC[C@@H]2[C@H]1c1cc(-c3cccc(F)c3)ccc1N[C@@H]2CO`, the “activity change, negative = cytotoxicity” value is 1.55% (inactive). Take `N#Cc1cccc(-c2ccc3c(c2)[C@H]2[C@H](CCN2Cc2ccncc2)[C@@H](CO)N3)c1`: the “activity change, negative = cytotoxicity” value was -4.34% [at 21 µM] (inactive). In the case of `O=C(Cc1ccncc1)N1CC[C@@H]2[C@@H](CO)Nc3ccc(-c4cccc(F)c4)cc3[C@@H]21` it was 9.47% (inactive); in that of `N#Cc1cccc(-c2ccc3c(c2)[C@@H]2[C@@H](CCN2Cc2cncnc2)[C@H](CO)N3)c1`, -6.56% [at 21 µM] (inactive); in that of `COc1ccc(S(=O)(=O)N(C)C[C@H]2Oc3c(NC(=O)Nc4ccc5c(c4)OCO5)cccc3C(=O)N([C@@H](C)CO)C[C@H]2C)cc1`, -19.6% (inactive).

`CCc1nc(N2[C@H](C#N)[C@H](c3ccccc3-c3ccccc3F)[C@H]2CO)sc1C`: the “activity change, negative = cytotoxicity” value was -24% (inactive). In the case of `COc1ccc(CN2CC3(CN(C(=O)Cc4ccccc4)C3)c3c([nH]c4cc(OC)ccc34)[C@H]2CO)cc1` it was -13.9% [at 21 µM] (inactive). As to `CO[C@H]1CN(C)C(=O)c2ccc(NC(=O)Nc3cc(F)ccc3F)cc2OC[C@@H](C)N(C)C[C@H]1C`, the “activity change, negative = cytotoxicity” value was 10.8% (inactive).

Turning to `COc1ccc2c3c(n(C)c2c1)[C@H](CO)N(C(=O)CC1CC1)CC31CCN(Cc2nccs2)CC1`, the “activity change, negative = cytotoxicity” value was -4.39% (inactive). In the case of `Cc1ccccc1S(=O)(=O)N1[C@H](C#N)[C@H](c2ccc(C#CC3CCCC3)cc2)[C@@H]1CO` it was -7.23% (inactive). The figure for `CN1c2ccc(C#Cc3cccnc3)cc2[C@@H]2[C@@H](CCN2S(=O)(=O)c2ccccc2F)[C@@H]1CO` is 18.3% (inactive).

Take `Cc1ccc(S(=O)(=O)N(C)C[C@H]2OCc3ccccc3-c3c(n(C)c4ccccc34)C(=O)N([C@@H](C)CO)C[C@@H]2C)cc1`: the “activity change, negative = cytotoxicity” value is 22.6% (inactive). In the case of `O=S(=O)(c1ccc(F)cc1)N1C[C@@H]2N[C@H](C1)C2c1ccc(-c2ccc(F)cc2)cc1` (stereo partly specified) it was -10.6% (inactive). The figure for `Cc1ccc(-c2ccc(C3[C@@H]4CN(S(=O)(=O)c5ccccc5)C[C@H]3N4)cc2)cc1` (stereo partly specified) is -22.7% (inactive); for `N#Cc1ccc(-c2ccc(C3[C@@H]4CN(S(=O)(=O)c5ccc(F)cc5)C[C@H]3N4)cc2)cc1` (stereo partly specified) it is 18.2% (inactive); for `Cc1ccc(S(=O)(=O)N2C[C@@H]3N[C@H](C2)C3c2ccc(-c3ccncc3)cc2)cc1` (stereo partly specified) it is -10.5% [at 21 µM] (inactive). For `O=S(=O)(c1ccc(-c2ccccc2)cc1)N1C[C@@H]2N[C@H](C1)[C@@H]2c1ccc(-c2cccnc2)cc1`, the “activity change, negative = cytotoxicity” value was -36.2% (inactive).

For `Cn1cnc(S(=O)(=O)N2C[C@@H]3N[C@H](C2)C3c2ccc(-c3ccccc3F)cc2)c1` (stereo partly specified), the “activity change, negative = cytotoxicity” value was -4.06% (inactive). In the case of `COc1cccc(-c2ccc3c(c2)[C@H]2[C@H](CCN2C(=O)C2CCCC2)[C@H](CO)N3)c1`, the “activity change, negative = cytotoxicity” value is -23.9% [at 21 µM] (inactive). Turning to `COc1ccc2c3c(n(C)c2c1)[C@@H](CO)N(C(=O)c1ccc(F)cc1)CC31CCN(C(=O)Nc2ccc(F)cc2)CC1`, the “activity change, negative = cytotoxicity” value is 0.95% (inactive). The figure for `COc1ccc(NC(=O)N(C)C[C@@H]2Oc3cc(-c4ccc(C)cc4)ccc3S(=O)(=O)N([C@@H](C)CO)C[C@@H]2C)cc1` is -13.5% (inactive); for `COc1ccc(C#Cc2ccc3c(c2)[C@H]2[C@H](CCN2C(=O)C2CCC2)[C@H](CO)N3)cc1` it is -4.14% [at 21 µM] (inactive); for `OC[C@@H]1CC[C@@H]2O[C@H](CCc3ccc(C#CCc4ccccc4)cc3)[C@H](n3cc(-c4ccccc4)nn3)C[C@@H]2O1` it is -19.3% (inactive). As to `C[C@@H]1CN([C@H](C)CO)C(=O)c2cccc(NC(=O)Nc3cccc4ccccc34)c2O[C@H]1CN(C)C(=O)NC1CCCCC1`, the “activity change, negative = cytotoxicity” value was 16.1% (inactive). Turning to `CCCNC(=O)N1CC(=O)N2[C@@H](CO)[C@@H](c3ccc(C#Cc4cccc(OC)c4)cc3)[C@@H]2C1`, the “activity change, negative = cytotoxicity” value was 4.91% (inactive). Turning to `COc1cccc(S(=O)(=O)N(C)C[C@@H]2Oc3ncc(C#Cc4ccc(OC)c(OC)c4)cc3C(=O)N([C@H](C)CO)C[C@@H]2C)c1`, the “activity change, negative = cytotoxicity” value is 29.1% (inactive). Turning to `COc1ccc(NC(=O)N(C)C[C@H]2OCc3ccccc3-c3c(n(C)c4ccccc34)C(=O)N([C@@H](C)CO)C[C@H]2C)c(OC)c1`, the “activity change, negative = cytotoxicity” value was 7.72% [at 21 µM] (inactive).

Take `C[C@@H]1CN([C@@H](C)CO)C(=O)c2cccc(NC(=O)C3CC3)c2O[C@@H]1CN(C)C(=O)Nc1ccc(C(F)(F)F)cc1`: the “activity change, negative = cytotoxicity” value is -20% (inactive). In the case of `COc1cccc(NC(=O)N2[C@H](CO)[C@@H](c3ccccc3)[C@H]2CNCC(C)C)c1` it was -10.2% (inactive); in that of `O=S(=O)(c1ccccc1)N1C[C@@H]2N[C@H](C1)C2c1ccc(-c2ccc(F)cc2)cc1` (stereo partly specified), -31.9% (inactive); in that of `CC=Cc1ccc2n(c1=O)C[C@@H]1[C@@H](CO)[C@H](C(=O)N3CCC(Cc4ccccc4)CC3)N(CCC)[C@H]21` (mixture of isomers), -14.5% (inactive). In the case of `C[C@H](CO)N1C[C@H](C)[C@H](CN(C)Cc2ccc(Oc3ccccc3)cc2)Oc2ccc(NS(=O)(=O)c3ccc(Cl)cc3)cc2CC1=O` it was -10.2% [at 21 µM] (inactive); in that of `C[C@@H]1CN([C@H](C)CO)C(=O)c2cc(NC(=O)Nc3ccc(C(F)(F)F)cc3)ccc2O[C@H]1CN(C)C(=O)Nc1cccc2ccccc12`, 10.9% (inactive); in that of `C[C@H](CO)N1C[C@H](C)[C@@H](CN(C)C(=O)Nc2cccc3ccccc23)Oc2ccc(NC(=O)Nc3cccc4ccccc34)cc2CC1=O`, 27.7% (inactive). In the case of `C[C@H](CO)N1C[C@H](C)[C@@H](CN(C)Cc2ccc(Oc3ccccc3)cc2)Oc2ccc(NS(=O)(=O)c3cn(C)cn3)cc2CC1=O` it was 8.5% (inactive); in that of `C[C@H]1CN([C@@H](C)CO)C(=O)c2cc(NC(=O)Nc3cccc4ccccc34)ccc2O[C@@H]1CN(C)Cc1ccc(Oc2ccccc2)cc1`, -10.6% [at 21 µM] (inactive).

On to `CO[C@H]1CN(C)C(=O)c2cc(NC(=O)C3CC3)ccc2OC[C@@H](C)N(Cc2cc(F)ccc2F)C[C@H]1C`, for which the “activity change, negative = cytotoxicity” value was 30.6% (inactive).

In the case of `O=S(=O)(c1ccccc1)N1CC[C@@H]2[C@H](CO)Nc3ccc(C#CC4CCCCC4)cc3[C@@H]21`, the “activity change, negative = cytotoxicity” value was -12.5% [at 23.5 µM] (inactive). The figure for `COc1ccc2c3c(n(C)c2c1)[C@@H](CO)N(C(=O)C1CCC1)CC31CN(C(=O)Nc2cccc(F)c2)C1` is -35.6% (inactive); for `COc1cccc(-c2ccc3c(c2)[C@H]2[C@H](CCN2C(=O)C2CCCC2)[C@@H](CO)N3)c1` it is -10.3% (inactive). The figure for `COCC#Cc1ccc([C@@H]2[C@H](CO)N3CCCCN(S(=O)(=O)c4ccc(OC)cc4)C[C@@H]23)cc1` is 2.6% (inactive); for `CCC(=O)N1CC2(C1)CN(Cc1cc(F)ccc1F)[C@@H](CO)c1[nH]c3cc(OC)ccc3c12` it is -3.61% (inactive). In the case of `OC[C@@H]1CC[C@@H]2O[C@H](CCc3ccc(-c4ccc(F)cc4)cc3)[C@H](n3cc(C4CC4)nn3)C[C@@H]2O1` it was -5.35% (inactive). With `CC(C)(C)[S@](=O)N1Cc2cc(C(=O)NCCN3CCCC3)nc(-c3cccc(-c4ccc(C#N)cc4)c3)c2[C@@H]1CCO`, the “activity change, negative = cytotoxicity” value is -4.11% [at 21 µM] (inactive). As for `CCc1csc(N2[C@H](C#N)[C@H](c3ccccc3-c3ccc(F)cc3)[C@H]2CO)n1`, the “activity change, negative = cytotoxicity” value was -13.9% (inactive). With `C/C=C/c1ccc([C@H]2[C@@H](CO)N(C(=O)CC)[C@@H]2CNCC2CCCCC2)cc1`, the “activity change, negative = cytotoxicity” value was -6.29% [at 21 µM] (inactive). For `C/C=C/c1ccc([C@H]2[C@@H](C#N)N(C(=O)NC3CCCC3)[C@@H]2CO)cc1`, the “activity change, negative = cytotoxicity” value was -18.6% [at 21 µM] (inactive).

On to `C/C=C/c1ccc([C@H]2[C@@H](CO)N(CC3CCCCC3)[C@@H]2CNC(C)C)cc1`, for which the “activity change, negative = cytotoxicity” value was -4.8% [at 21 µM] (inactive). As to `C/C=C/c1ccccc1[C@@H]1[C@@H](CO)N(S(=O)(=O)c2cccc(F)c2)[C@H]1C#N`, the “activity change, negative = cytotoxicity” value is -0.51% [at 21 µM] (inactive). In the case of `C/C=C/c1ccc([C@H]2[C@@H](CO)N(CC3CCCC3)[C@@H]2CNC(=O)NC(C)C)cc1` it was 7.86% [at 21 µM] (inactive).
